Experimental findings from PubChem BioAssay (NCI) are described below.

Test systems include DU-145 prostate; K-562 leukemia; MALME-3M melanoma; MDA-MB-231 breast; RXF 393 renal; SF-268 CNS; SF-539 CNS; UACC-257 melanoma; M14 melanoma; HCT-15 colon; HT29 colon; SNB-75 CNS; SNB-19 CNS; U251 CNS; SK-MEL-5 melanoma; UACC-62 melanoma; LOX IMVI melanoma; SK-MEL-28 melanoma; SF-295 CNS; PC-3 prostate.
Holding throughout (experiment): NCI-60 one-dose screen, 48 h (100 = growth as untreated, 0 = no growth, -100 = all killed)
Common to all, as to details: 10 µM unless noted

About 83,000 compounds went through this panel and 20% of them were active in at least one assay; those are over-represented in the sample as a whole.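 Treatment: one concentration, 48 hours, 96-well format. Scoring: percent growth, with anything below 10 considered active.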 Values without a mark were called inactive. The source made the active and inactive calls.

Consider `Cc1cc(Nc2ccc(C)c(Cl)c2)n2nc(C(F)(F)F)nc2n1`, for which the growth in the experiment on DU-145 prostate is 42.5%; in the experiment with K-562 leukemia, 54.8%; in the experiment with MALME-3M melanoma it was -15.2% (active); in the experiment with MDA-MB-231 breast it was 2.77% (active); with RXF 393 renal, -9.51% (active); in the experiment with SF-268 CNS, 39.4%. Further, the growth is 33.1% with SF-539 CNS; 74.4% in the experiment on UACC-257 melanoma; 51.7% in the experiment with M14 melanoma; 66.9% with HCT-15 colon; 25.5% in the experiment with HT29 colon; -30.7% (active) in the experiment with SNB-75 CNS. Further, the growth in the experiment with SNB-19 CNS was 37.4%; in the experiment with U251 CNS, -18.3% (active); in the experiment with SK-MEL-5 melanoma, 75.4%; with UACC-62 melanoma, 66.9%; in the experiment on LOX IMVI melanoma it was 12.2%; in the experiment with SK-MEL-28 melanoma, 82.8%.
In the case of `CC(=O)O[C@H]1CC[C@]2(C)[C@H]3CC=C4[C@@H]5CC(C)(C)CC[C@]5(C(=O)NCCNCCN)CC[C@@]4(C)[C@]3(C)CC[C@H]2C1(C)C`, the growth was -45.3% (active) in the experiment with DU-145 prostate; -47.2% (active) in the experiment with K-562 leukemia; -71.2% (active) with MALME-3M melanoma; -66.5% (active) in the experiment on MDA-MB-231 breast; 44.9% in the experiment with RXF 393 renal; 74.3% in the experiment with SF-268 CNS. Also, the growth is 92.8% in the experiment on SF-295 CNS; 70.3% in the experiment with SF-539 CNS; -42.3% (active) in the experiment with UACC-257 melanoma; -81.4% (active) in the experiment with M14 melanoma; -89.3% (active) with HCT-15 colon; 88% in the experiment with SNB-75 CNS. The growth in the experiment on SNB-19 CNS was 2.09% (active); with PC-3 prostate, -44.3% (active); with SK-MEL-5 melanoma, 71.4%; in the experiment on UACC-62 melanoma, -21.2% (active); with LOX IMVI melanoma, -100% (active); in the experiment with SK-MEL-28 melanoma, -85.6% (active).
Turning to `COc1cccc(-c2nc3sccn3c2-c2ccnc(NCCCNS(=O)(=O)c3cccc(Cl)c3)c2)c1`, the growth was 46.4% in the experiment with DU-145 prostate; 22.2% in the experiment with K-562 leukemia; 60% in the experiment with MALME-3M melanoma; 71.9% in the experiment on MDA-MB-231 breast; 71.9% in the experiment on RXF 393 renal; 52.2% with SF-268 CNS. In addition, the growth in the experiment with SF-295 CNS is 21.2%; with SF-539 CNS, 86.2%; in the experiment on UACC-257 melanoma, 55.2%; in the experiment on M14 melanoma it was 30.8%; in the experiment on HCT-15 colon, 28.7%; in the experiment with SNB-75 CNS, 51.8%. For the same compound, the growth with SNB-19 CNS is 66.3%; in the experiment with PC-3 prostate it was 21.7%; with SK-MEL-5 melanoma it was -12.5% (active); in the experiment on UACC-62 melanoma, -7.03% (active); in the experiment on LOX IMVI melanoma, 35.6%; in the experiment on SK-MEL-28 melanoma, 67.4%.
On to `OC(c1cc2cc(Cl)c(Cl)cc2c2cc(C(F)(F)F)ccc12)C1CCCCN1` (stereo not drawn), for which the growth with DU-145 prostate was -86.2% (active); with K-562 leukemia, -63.5% (active); with MALME-3M melanoma, -17.6% (active); in the experiment with MDA-MB-231 breast it was -71.3% (active); in the experiment with RXF 393 renal, -96.2% (active); in the experiment with SF-268 CNS, -88.6% (active). The growth with SF-539 CNS is -57.9% (active); in the experiment on UACC-257 melanoma, -73% (active); with M14 melanoma, -80.9% (active); with HCT-15 colon, -60.7% (active); in the experiment on HT29 colon, -73.6% (active); in the experiment on SNB-75 CNS, -64% (active). Further, the growth in the experiment with SNB-19 CNS is -64.1% (active); in the experiment on U251 CNS it was -92.3% (active); in the experiment on PC-3 prostate it was -84.8% (active); in the experiment with UACC-62 melanoma, -38.4% (active); in the experiment with LOX IMVI melanoma, -88.2% (active); in the experiment with SK-MEL-28 melanoma, -79.1% (active).
As to `O=C(Oc1cccnc1)c1ccsc1Nc1ccnc(C(F)(F)F)c1`, the growth in the experiment on DU-145 prostate was 108%; in the experiment on K-562 leukemia, 25.7%; in the experiment on MALME-3M melanoma, 84.9%; in the experiment on MDA-MB-231 breast it was 63.2%; with RXF 393 renal it was 105%; in the experiment on SF-268 CNS it was 42.6%. The growth in the experiment with SF-539 CNS is 99.9%; with UACC-257 melanoma, 76%; in the experiment on M14 melanoma, 81.6%; in the experiment on HCT-15 colon, 45.9%; with HT29 colon, 4.26% (active); in the experiment with SNB-75 CNS it was 80.5%. Also, the growth with SNB-19 CNS was 97.7%; in the experiment with PC-3 prostate, 83.8%; in the experiment with UACC-62 melanoma, 91.5%; in the experiment with LOX IMVI melanoma, 21.9%; in the experiment on SK-MEL-28 melanoma, 89.3%.
`CC(=O)c1nc2ccccc2n1CC(=O)c1cccc(Cl)c1`: the growth in the experiment with DU-145 prostate was 5.27% (active); in the experiment with K-562 leukemia it was -0.209% (active); in the experiment on MALME-3M melanoma, 90.6%; in the experiment on MDA-MB-231 breast it was 28.1%; in the experiment on RXF 393 renal, 2% (active); with SF-268 CNS, 13.2%. In addition, the growth in the experiment with SF-295 CNS was 8.35% (active); in the experiment with SF-539 CNS, -31.3% (active); in the experiment on UACC-257 melanoma, 36.5%; in the experiment on M14 melanoma, 16.6%; in the experiment on HCT-15 colon, 27.3%; in the experiment on SNB-75 CNS, 21%. Further, the growth in the experiment with SNB-19 CNS is 24.1%; with U251 CNS, 14.3%; in the experiment with SK-MEL-5 melanoma, -13.2% (active); in the experiment on UACC-62 melanoma it was 31.5%; with LOX IMVI melanoma it was 36.9%; in the experiment on SK-MEL-28 melanoma, 67.7%.
As to `NC(=O)c1cc(Cl)ccc1NC(=O)/C=C/c1ccccc1`, the growth in the experiment with DU-145 prostate is -0.745% (active); in the experiment on K-562 leukemia, 11.6%; in the experiment on MALME-3M melanoma, 67%; in the experiment on MDA-MB-231 breast it was 39.2%; with RXF 393 renal, -11.1% (active); in the experiment with SF-268 CNS, 46.1%. Further, the growth is -6.33% (active) in the experiment on SF-539 CNS; 46.2% in the experiment with UACC-257 melanoma; 28.1% in the experiment with M14 melanoma; 27.3% in the experiment on HCT-15 colon; 8.83% (active) in the experiment on HT29 colon; 0.0967% (active) with SNB-75 CNS. Further, the growth in the experiment with SNB-19 CNS was 26.7%; in the experiment on U251 CNS, 29.8%; with SK-MEL-5 melanoma it was 5.23% (active); in the experiment with UACC-62 melanoma, 47.7%; in the experiment on LOX IMVI melanoma, 53.3%; in the experiment with SK-MEL-28 melanoma, 40.6%.
For the compound `O=C1Nc2ccc(Br)cc2C12Oc1ccccc1C1CC(c3ccc(F)cc3)=NN12` (stereo not drawn), the growth is 100% with DU-145 prostate; 84.7% in the experiment with K-562 leukemia; 103% in the experiment with MALME-3M melanoma; 105% with MDA-MB-231 breast; 102% in the experiment on RXF 393 renal; 85.5% with SF-268 CNS. In addition, the growth in the experiment with SF-295 CNS was 97.9%; with SF-539 CNS, 91.9%; in the experiment on UACC-257 melanoma, 104%; in the experiment with M14 melanoma, 103%; in the experiment with HCT-15 colon it was 79.9%; with SNB-75 CNS it was 86%. In addition, the growth in the experiment on SNB-19 CNS was 90.6%; with U251 CNS it was 90.9%; with SK-MEL-5 melanoma it was 93.3%; with UACC-62 melanoma, 84.6%; in the experiment with LOX IMVI melanoma it was 91.9%; with SK-MEL-28 melanoma, 105%.
